Assays:
Assay in all cases: DAPPL (digital affinity profiling via proximity ligation, sequencing); 10 mM Tris-HCl pH 7.5, 50 mM NaCl, 1 mM DTT, 4% glycerol, room temperature, 30 min; GST-TFs on glutathione beads, 16-mer random dsDNA library, 0.1% formaldehyde crosslink after washing; high values mean tight binding
Conditions in all cases: protein: recombinant; tags: N-terminal GST; dsDNA, one strand shown
FLI1 = biological target: T1, FLI1 (Homo sapiens, UniProt Q01543 1-452)
T1 sequence: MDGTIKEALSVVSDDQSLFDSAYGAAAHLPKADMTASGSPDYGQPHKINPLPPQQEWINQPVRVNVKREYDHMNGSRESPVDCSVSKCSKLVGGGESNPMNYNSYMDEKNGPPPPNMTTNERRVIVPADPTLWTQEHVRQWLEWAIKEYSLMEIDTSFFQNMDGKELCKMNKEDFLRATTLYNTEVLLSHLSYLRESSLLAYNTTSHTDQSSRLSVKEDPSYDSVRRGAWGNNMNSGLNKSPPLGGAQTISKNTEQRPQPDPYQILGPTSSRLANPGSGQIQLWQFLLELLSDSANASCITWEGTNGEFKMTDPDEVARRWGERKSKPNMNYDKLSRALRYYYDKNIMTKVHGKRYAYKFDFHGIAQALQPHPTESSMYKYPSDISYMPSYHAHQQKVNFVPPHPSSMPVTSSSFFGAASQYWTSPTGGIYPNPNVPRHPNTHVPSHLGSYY
Summary of the method: (§1)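 Human transcription factors were made in yeast as GST fusions, captured on glutathione beads and barcoded with DNA. With a tag-only sample included, the pool was incubated with 200 nmole of a random double-stranded 16-mer DNA library in Tris/NaCl/DTT/glycerol buffer at room temperature for 30 min, then crosslinked with 0.1% formaldehyde after washing, ligated by proximity, amplified and sequenced. For binding signal, each hexamer's read frequency for a factor is divided by its frequency for the tag-only sample.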

ELK1 = biological target: T2, ELK1 (Homo sapiens, UniProt P19419 1-428)
T2 sequence: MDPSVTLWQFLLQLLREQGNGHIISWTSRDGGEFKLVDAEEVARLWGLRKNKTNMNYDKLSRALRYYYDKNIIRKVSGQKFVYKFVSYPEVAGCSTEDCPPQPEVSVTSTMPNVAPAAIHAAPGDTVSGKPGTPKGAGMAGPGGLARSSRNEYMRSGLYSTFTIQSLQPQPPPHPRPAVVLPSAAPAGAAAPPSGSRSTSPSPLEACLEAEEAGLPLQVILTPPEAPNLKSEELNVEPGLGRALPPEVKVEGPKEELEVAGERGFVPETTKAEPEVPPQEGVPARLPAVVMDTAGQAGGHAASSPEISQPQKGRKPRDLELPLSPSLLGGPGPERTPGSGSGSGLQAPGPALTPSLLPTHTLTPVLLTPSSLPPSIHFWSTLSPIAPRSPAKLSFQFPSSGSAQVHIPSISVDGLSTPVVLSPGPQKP
Summary of the method: as §1

GABPA = biological target: T3, GABPA (Homo sapiens, UniProt Q06546 1-454)
T3 sequence: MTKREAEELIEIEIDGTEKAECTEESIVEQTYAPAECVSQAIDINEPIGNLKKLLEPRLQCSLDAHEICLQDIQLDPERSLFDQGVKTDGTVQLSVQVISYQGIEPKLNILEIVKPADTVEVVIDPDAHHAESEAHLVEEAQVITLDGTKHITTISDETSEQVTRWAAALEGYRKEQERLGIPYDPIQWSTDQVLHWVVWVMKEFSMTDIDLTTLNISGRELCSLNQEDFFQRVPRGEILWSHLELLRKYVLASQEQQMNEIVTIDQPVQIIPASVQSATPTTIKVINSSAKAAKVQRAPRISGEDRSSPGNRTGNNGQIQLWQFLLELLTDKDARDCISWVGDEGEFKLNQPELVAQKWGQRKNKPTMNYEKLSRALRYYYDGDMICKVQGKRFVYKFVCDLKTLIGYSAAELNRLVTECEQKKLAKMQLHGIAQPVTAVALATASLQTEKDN
Summary of the method: as §1

ERG = biological target: T4, ERG (Homo sapiens, UniProt P11308 1-479)
T4 sequence: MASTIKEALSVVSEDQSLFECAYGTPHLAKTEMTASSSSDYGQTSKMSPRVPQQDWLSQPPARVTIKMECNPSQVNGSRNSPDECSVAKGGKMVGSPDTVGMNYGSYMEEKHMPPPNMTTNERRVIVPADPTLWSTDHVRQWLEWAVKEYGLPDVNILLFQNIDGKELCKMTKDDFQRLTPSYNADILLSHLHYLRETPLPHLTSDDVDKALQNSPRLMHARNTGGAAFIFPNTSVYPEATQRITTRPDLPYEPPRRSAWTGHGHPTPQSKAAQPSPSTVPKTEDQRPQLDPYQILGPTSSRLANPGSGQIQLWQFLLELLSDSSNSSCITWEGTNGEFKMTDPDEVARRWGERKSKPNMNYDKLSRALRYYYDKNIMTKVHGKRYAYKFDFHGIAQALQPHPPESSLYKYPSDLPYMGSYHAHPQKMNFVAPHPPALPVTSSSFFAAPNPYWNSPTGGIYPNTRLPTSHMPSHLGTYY
Summary of the method: as §1

ELF1 = ELF1 (Homo sapiens, UniProt P32519 1-619)
Summary of the method: as §1

EHF = biological target: T5, EHF (Homo sapiens, UniProt Q9NZC4 1-300)
T5 sequence: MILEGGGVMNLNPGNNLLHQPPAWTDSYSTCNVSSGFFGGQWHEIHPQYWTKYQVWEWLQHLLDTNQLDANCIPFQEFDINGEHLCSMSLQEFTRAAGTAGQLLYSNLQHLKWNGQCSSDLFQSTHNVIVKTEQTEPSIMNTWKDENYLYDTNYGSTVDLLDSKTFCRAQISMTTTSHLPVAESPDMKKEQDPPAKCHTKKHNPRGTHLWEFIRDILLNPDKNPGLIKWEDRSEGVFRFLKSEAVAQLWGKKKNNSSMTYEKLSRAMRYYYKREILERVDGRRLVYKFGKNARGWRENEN
Summary of the method: as §1

SPI1 = SPI1 (Homo sapiens, UniProt P17947 1-270)
Summary of the method: as §1

SPIB = SPIB (Homo sapiens, UniProt Q01892 1-262)
Summary of the method: as §1

ELK3 = biological target: T6, ELK3 (Homo sapiens, UniProt P41970 1-407)
T6 sequence: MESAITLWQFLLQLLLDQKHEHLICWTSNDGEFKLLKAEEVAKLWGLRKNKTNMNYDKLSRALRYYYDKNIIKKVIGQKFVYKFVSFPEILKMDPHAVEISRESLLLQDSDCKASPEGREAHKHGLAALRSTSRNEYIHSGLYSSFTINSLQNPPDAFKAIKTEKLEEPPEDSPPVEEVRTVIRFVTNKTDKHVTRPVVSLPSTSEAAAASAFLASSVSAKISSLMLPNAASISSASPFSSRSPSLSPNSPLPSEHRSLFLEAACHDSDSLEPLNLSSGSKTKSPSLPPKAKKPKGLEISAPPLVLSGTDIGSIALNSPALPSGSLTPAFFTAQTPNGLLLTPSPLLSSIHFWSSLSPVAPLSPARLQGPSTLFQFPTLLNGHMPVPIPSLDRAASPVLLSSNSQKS
Summary of the method: as §1

FEV = biological target: T7, FEV (Homo sapiens, UniProt Q99581 1-238)
T7 sequence: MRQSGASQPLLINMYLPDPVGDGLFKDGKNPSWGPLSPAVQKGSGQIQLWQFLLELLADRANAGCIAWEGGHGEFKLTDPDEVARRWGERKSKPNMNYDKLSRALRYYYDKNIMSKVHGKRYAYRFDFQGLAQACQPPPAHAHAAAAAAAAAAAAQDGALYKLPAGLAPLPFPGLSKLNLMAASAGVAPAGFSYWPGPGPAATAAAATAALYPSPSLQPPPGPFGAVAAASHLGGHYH
Summary of the method: as §1

ETV5 = ETV5 (Homo sapiens, UniProt P41161 1-510)
Summary of the method: as §1

SPIC = biological target: T8, SPIC (Homo sapiens, UniProt Q8N5J4 1-248)
T8 sequence: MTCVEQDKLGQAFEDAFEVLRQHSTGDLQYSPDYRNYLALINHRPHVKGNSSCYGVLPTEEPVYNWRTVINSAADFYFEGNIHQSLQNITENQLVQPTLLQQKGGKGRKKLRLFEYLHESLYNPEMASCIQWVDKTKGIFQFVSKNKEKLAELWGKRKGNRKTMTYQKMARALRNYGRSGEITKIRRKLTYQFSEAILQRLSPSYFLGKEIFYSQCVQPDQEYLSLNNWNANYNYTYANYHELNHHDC
Summary of the method: as §1

ELF4 = ELF4 (Homo sapiens, UniProt Q99607 1-663)
Summary of the method: as §1

ELK4 = biological target: T9, ELK4 (Homo sapiens, UniProt P28324-2 1-405)
T9 sequence: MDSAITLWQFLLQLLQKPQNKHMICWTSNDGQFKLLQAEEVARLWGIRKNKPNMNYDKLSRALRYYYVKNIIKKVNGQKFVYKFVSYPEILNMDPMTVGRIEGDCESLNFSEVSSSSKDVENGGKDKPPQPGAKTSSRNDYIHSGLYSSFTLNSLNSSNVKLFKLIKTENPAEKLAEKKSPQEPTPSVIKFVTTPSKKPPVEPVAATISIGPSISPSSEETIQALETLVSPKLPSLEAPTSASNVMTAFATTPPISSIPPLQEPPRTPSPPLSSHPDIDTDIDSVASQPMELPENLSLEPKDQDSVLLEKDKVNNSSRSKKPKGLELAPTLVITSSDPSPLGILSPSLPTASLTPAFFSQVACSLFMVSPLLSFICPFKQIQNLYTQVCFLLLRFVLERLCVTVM
Summary of the method: as §1

ETV2 = biological target: T10, ETV2 (Homo sapiens, UniProt O00321 1-342)
T10 sequence: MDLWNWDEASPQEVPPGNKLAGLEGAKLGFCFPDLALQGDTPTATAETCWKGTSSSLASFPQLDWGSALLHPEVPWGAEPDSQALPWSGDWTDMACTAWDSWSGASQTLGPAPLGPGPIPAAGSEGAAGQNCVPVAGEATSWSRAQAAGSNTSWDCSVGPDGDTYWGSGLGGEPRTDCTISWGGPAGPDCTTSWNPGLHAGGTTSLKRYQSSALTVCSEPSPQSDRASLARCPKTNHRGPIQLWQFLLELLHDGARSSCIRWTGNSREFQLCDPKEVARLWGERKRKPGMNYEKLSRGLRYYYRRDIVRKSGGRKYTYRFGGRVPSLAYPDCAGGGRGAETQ
Summary of the method: as §1

ELF3 = biological target: T11, ELF3 (Homo sapiens, UniProt P78545 1-371)
T11 sequence: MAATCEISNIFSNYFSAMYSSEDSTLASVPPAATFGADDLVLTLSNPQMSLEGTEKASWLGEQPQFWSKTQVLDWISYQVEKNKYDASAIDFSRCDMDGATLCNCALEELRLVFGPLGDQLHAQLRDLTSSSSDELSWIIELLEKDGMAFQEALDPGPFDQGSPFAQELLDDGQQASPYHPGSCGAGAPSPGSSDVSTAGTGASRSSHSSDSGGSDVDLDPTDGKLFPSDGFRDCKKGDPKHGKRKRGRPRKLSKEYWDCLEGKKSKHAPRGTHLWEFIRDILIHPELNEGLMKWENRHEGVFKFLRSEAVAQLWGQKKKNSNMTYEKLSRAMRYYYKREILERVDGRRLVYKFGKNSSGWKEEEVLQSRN
Summary of the method: as §1

CRX = CRX (Homo sapiens, UniProt O43186 1-299)
Summary of the method: as §1

ETV1 = ETV1 (Homo sapiens, UniProt P50549 1-477)
Summary of the method: as §1

Sequence of ELF4 (Q99607 whole entry): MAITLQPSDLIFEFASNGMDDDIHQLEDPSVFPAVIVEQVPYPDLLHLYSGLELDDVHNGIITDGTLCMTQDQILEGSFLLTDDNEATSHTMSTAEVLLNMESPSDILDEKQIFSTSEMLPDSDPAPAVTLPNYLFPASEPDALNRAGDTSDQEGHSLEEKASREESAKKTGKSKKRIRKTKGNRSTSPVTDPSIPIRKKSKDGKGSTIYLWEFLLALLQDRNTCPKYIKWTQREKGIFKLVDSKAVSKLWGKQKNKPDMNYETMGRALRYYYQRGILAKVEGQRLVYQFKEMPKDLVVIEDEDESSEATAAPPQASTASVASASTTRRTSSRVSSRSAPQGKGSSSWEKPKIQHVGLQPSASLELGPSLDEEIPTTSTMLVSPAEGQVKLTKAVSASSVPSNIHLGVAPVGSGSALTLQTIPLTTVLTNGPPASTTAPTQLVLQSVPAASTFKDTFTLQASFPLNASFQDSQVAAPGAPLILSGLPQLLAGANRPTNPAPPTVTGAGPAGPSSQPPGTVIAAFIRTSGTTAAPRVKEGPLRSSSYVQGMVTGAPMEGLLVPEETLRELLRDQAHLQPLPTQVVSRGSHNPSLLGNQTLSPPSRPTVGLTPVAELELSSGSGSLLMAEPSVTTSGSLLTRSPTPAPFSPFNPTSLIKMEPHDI
Sequence of ELF1 (P32519 whole entry): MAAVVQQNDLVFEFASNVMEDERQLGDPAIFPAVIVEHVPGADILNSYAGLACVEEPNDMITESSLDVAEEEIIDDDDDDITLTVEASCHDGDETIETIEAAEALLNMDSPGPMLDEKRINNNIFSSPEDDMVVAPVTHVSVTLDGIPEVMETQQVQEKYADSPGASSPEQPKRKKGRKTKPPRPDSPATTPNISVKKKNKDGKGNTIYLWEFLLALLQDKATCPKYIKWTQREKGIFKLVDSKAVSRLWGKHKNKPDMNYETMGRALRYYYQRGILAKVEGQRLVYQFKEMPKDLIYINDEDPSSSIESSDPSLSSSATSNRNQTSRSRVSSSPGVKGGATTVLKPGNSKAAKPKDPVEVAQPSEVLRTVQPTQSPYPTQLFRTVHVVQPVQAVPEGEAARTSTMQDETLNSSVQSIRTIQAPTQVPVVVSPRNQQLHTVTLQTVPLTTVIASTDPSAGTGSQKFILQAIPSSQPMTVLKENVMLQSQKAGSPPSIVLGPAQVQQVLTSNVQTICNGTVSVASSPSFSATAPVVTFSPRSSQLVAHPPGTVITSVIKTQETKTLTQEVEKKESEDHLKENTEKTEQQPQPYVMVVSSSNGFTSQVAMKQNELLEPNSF
Sequence of ETV5 (P41161 whole entry): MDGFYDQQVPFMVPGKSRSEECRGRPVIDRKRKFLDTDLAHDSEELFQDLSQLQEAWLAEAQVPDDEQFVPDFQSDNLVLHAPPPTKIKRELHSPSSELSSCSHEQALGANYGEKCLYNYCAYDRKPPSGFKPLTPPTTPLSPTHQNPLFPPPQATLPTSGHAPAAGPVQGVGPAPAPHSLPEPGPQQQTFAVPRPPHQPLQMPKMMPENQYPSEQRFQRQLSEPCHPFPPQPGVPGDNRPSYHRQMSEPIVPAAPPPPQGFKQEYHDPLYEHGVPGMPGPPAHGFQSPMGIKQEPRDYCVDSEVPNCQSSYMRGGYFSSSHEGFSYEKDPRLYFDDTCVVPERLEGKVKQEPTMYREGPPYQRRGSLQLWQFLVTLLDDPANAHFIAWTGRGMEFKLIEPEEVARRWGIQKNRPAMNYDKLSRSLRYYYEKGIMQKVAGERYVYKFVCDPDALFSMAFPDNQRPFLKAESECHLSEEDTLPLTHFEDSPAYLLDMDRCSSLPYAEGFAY
Sequence of CRX (O43186 whole entry): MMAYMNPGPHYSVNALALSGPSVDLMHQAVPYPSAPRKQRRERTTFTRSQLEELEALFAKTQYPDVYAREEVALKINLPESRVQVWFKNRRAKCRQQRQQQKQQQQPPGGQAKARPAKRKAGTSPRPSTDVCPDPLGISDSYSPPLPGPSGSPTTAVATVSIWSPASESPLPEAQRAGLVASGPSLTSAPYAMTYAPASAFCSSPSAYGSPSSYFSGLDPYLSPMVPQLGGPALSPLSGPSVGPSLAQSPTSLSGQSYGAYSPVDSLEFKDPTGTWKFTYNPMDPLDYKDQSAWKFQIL
Sequence of ETV1 (P50549 whole entry): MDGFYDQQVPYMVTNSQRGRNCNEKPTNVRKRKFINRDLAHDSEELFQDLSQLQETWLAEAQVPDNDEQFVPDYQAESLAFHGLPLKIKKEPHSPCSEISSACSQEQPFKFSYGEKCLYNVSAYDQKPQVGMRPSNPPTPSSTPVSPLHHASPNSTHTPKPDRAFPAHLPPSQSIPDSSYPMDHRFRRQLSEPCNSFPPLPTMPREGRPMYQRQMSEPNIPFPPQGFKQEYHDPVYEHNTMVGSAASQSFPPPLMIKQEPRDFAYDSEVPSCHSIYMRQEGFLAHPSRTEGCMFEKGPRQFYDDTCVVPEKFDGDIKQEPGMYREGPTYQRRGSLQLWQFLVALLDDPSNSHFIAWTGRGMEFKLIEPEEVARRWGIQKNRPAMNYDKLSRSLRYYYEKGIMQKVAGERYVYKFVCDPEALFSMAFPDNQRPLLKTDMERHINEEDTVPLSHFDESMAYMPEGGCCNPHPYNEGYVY
Sequence of SPIB (Q01892 whole entry): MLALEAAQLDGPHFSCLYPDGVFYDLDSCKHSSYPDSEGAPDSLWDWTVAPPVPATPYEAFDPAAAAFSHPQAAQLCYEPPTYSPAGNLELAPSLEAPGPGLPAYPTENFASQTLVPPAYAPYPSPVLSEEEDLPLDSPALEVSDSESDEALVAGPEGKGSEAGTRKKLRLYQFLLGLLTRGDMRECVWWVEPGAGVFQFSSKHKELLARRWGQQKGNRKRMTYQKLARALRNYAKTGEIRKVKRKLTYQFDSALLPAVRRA

Sequence: AAACGG
- binding signal (FLI1): 1.17 fold enrichment (6-mer frequency, TF over GST control)
- binding signal (ELK1): 1.24 fold enrichment (6-mer frequency, TF over GST control)
- binding signal (GABPA): 1.13 fold enrichment (6-mer frequency, TF over GST control)
- binding signal (ERG): 1.3 fold enrichment (6-mer frequency, TF over GST control)
- binding signal (ELF1): 1.21 fold enrichment (6-mer frequency, TF over GST control)
- binding signal (EHF): 1.26 fold enrichment (6-mer frequency, TF over GST control)
- binding signal (SPI1): 1.47 fold enrichment (6-mer frequency, TF over GST control)
- binding signal (SPIB): 1.23 fold enrichment (6-mer frequency, TF over GST control)
- binding signal (ELK3): 1.22 fold enrichment (6-mer frequency, TF over GST control)
- binding signal (FEV): 1.42 fold enrichment (6-mer frequency, TF over GST control)
- binding signal (ETV5): 1.27 fold enrichment (6-mer frequency, TF over GST control)
- binding signal (SPIC): 1.19 fold enrichment (6-mer frequency, TF over GST control)
- binding signal (ELF4): 1.23 fold enrichment (6-mer frequency, TF over GST control)
- binding signal (ELK4): 1.19 fold enrichment (6-mer frequency, TF over GST control)
- binding signal (ETV2): 1.22 fold enrichment (6-mer frequency, TF over GST control)
- binding signal (ELF3): 1.28 fold enrichment (6-mer frequency, TF over GST control)
- binding signal (CRX): 1.01 fold enrichment (6-mer frequency, TF over GST control)
- binding signal (ETV1): 1.27 fold enrichment (6-mer frequency, TF over GST control)

Sequence: TACGTC
- binding signal (FLI1): 1.19 fold enrichment (6-mer frequency, TF over GST control)
- binding signal (ELK1): 1.16 fold enrichment (6-mer frequency, TF over GST control)
- binding signal (GABPA): 1.13 fold enrichment (6-mer frequency, TF over GST control)
- binding signal (ERG): 1.16 fold enrichment (6-mer frequency, TF over GST control)
- binding signal (ELF1): 1.13 fold enrichment (6-mer frequency, TF over GST control)
- binding signal (EHF): 1.25 fold enrichment (6-mer frequency, TF over GST control)
- binding signal (SPI1): 1.12 fold enrichment (6-mer frequency, TF over GST control)
- binding signal (SPIB): 1.31 fold enrichment (6-mer frequency, TF over GST control)
- binding signal (ELK3): 1.21 fold enrichment (6-mer frequency, TF over GST control)
- binding signal (FEV): 1.24 fold enrichment (6-mer frequency, TF over GST control)
- binding signal (ETV5): 1.13 fold enrichment (6-mer frequency, TF over GST control)
- binding signal (SPIC): 1.03 fold enrichment (6-mer frequency, TF over GST control)
- binding signal (ELF4): 1.16 fold enrichment (6-mer frequency, TF over GST control)
- binding signal (ELK4): 1.14 fold enrichment (6-mer frequency, TF over GST control)
- binding signal (ETV2): 1.02 fold enrichment (6-mer frequency, TF over GST control)
- binding signal (ELF3): 1.02 fold enrichment (6-mer frequency, TF over GST control)
- binding signal (CRX): 1 fold enrichment (6-mer frequency, TF over GST control)
- binding signal (ETV1): 1.24 fold enrichment (6-mer frequency, TF over GST control)

Source: paper PMC7862700, “An all-to-all approach to the identification of sequence-specific readers for epigenetic DNA modifications on cytosine”
